Laboratory results: article PMC7862700, “An all-to-all approach to the identification of sequence-specific readers for epigenetic DNA modifications on cytosine”

What was measured:
Assay in all cases: DAPPL (digital affinity profiling via proximity ligation, sequencing); 10 mM Tris-HCl pH 7.5, 50 mM NaCl, 1 mM DTT, 4% glycerol, room temperature, 30 min; GST-TFs on glutathione beads, 16-mer random dsDNA library, 0.1% formaldehyde crosslink after washing; high values mean tight binding
FLI1 = biological target: T1, FLI1 (Homo sapiens, UniProt Q01543 1-452); details: protein: recombinant; tags: N-terminal GST; dsDNA, one strand shown
T1 sequence: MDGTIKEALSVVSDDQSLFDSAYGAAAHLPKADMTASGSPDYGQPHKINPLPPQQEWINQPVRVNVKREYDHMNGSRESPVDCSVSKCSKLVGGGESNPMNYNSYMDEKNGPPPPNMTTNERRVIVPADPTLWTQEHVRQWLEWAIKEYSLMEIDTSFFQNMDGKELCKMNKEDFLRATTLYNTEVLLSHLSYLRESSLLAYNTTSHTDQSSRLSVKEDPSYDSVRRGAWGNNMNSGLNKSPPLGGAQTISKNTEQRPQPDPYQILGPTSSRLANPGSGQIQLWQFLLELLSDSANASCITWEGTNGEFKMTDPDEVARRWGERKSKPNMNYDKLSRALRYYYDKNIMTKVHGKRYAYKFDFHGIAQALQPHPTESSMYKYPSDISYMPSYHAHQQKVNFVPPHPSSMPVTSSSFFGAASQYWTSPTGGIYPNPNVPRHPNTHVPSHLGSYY
How it was run: (§1)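 The binding signal reported is, for every hexamer, its read frequency for a factor over its read frequency for the tag-only sample. Reads came from pools of yeast-expressed, GST-fused human transcription factors on glutathione beads, barcoded with DNA and mixed with that sample, which were incubated with 200 nmole of a random double-stranded 16-mer DNA library in Tris/NaCl/DTT/glycerol buffer at room temperature for 30 min. After washing, the pools were crosslinked with 0.1% formaldehyde, proximity-ligated with BsaI/T4 ligase for 1 h at 37 °C, PCR-amplified and sequenced on an Illumina NextSeq500.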

ELK1 = biological target: T2, ELK1 (Homo sapiens, UniProt P19419 1-428); details: protein: recombinant; tags: N-terminal GST; dsDNA, one strand shown
T2 sequence: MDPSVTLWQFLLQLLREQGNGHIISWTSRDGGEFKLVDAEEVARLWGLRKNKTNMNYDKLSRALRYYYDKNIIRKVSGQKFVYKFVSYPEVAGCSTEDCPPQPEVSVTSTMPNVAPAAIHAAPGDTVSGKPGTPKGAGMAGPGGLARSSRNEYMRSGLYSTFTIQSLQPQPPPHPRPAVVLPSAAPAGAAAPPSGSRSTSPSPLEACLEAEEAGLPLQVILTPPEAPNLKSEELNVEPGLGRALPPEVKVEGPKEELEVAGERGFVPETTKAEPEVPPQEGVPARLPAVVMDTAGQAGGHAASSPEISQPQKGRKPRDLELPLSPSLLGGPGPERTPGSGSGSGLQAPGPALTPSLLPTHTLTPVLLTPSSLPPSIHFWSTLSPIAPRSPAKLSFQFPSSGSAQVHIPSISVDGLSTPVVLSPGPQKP
How it was run: as §1

GABPA = biological target: T3, GABPA (Homo sapiens, UniProt Q06546 1-454); details: protein: recombinant; tags: N-terminal GST; dsDNA, one strand shown
T3 sequence: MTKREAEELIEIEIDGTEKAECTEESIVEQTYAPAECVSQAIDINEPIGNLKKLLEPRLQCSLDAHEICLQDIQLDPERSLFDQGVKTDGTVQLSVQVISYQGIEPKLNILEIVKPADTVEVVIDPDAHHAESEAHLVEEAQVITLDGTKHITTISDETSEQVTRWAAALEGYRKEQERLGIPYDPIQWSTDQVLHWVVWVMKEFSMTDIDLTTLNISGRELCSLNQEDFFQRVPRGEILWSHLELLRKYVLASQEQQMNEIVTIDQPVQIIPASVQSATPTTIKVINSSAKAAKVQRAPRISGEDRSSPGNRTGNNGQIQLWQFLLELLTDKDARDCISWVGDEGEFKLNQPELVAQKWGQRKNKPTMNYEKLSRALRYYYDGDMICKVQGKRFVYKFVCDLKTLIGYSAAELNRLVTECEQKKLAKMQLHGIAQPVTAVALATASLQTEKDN
How it was run: as §1

ERG = biological target: T4, ERG (Homo sapiens, UniProt P11308 1-479); details: protein: recombinant; tags: N-terminal GST; dsDNA, one strand shown
T4 sequence: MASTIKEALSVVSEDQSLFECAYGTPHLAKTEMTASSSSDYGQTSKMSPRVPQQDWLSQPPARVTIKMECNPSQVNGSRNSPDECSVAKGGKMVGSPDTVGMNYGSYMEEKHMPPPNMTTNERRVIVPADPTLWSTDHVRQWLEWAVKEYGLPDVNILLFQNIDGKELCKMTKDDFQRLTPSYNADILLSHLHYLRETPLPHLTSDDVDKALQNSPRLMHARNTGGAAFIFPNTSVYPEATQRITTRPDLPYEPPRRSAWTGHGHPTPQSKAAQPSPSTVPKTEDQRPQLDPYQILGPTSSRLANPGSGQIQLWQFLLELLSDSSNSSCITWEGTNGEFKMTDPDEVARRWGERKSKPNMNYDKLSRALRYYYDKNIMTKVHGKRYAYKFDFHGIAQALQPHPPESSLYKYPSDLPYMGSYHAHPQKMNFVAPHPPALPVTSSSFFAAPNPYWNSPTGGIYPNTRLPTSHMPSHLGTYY
How it was run: as §1

ELF1 = ELF1 (Homo sapiens, UniProt P32519 1-619); details: protein: recombinant; tags: N-terminal GST; dsDNA, one strand shown
How it was run: as §1

EHF = biological target: T5, EHF (Homo sapiens, UniProt Q9NZC4 1-300); details: protein: recombinant; tags: N-terminal GST; dsDNA, one strand shown
T5 sequence: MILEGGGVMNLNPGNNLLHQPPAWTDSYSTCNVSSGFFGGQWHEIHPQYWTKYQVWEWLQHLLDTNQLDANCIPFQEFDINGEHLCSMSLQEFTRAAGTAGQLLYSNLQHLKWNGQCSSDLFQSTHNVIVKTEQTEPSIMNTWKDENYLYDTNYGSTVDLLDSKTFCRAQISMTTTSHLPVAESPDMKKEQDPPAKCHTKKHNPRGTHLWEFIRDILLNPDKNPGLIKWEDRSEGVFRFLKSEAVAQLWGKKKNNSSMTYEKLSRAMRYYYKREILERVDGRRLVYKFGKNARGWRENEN
How it was run: as §1

SPI1 = SPI1 (Homo sapiens, UniProt P17947 1-270); details: protein: recombinant; tags: N-terminal GST; dsDNA, one strand shown
How it was run: as §1

SPIB = SPIB (Homo sapiens, UniProt Q01892 1-262); details: protein: recombinant; tags: N-terminal GST; dsDNA, one strand shown
How it was run: as §1

ELK3 = biological target: T6, ELK3 (Homo sapiens, UniProt P41970 1-407); details: protein: recombinant; tags: N-terminal GST; dsDNA, one strand shown
T6 sequence: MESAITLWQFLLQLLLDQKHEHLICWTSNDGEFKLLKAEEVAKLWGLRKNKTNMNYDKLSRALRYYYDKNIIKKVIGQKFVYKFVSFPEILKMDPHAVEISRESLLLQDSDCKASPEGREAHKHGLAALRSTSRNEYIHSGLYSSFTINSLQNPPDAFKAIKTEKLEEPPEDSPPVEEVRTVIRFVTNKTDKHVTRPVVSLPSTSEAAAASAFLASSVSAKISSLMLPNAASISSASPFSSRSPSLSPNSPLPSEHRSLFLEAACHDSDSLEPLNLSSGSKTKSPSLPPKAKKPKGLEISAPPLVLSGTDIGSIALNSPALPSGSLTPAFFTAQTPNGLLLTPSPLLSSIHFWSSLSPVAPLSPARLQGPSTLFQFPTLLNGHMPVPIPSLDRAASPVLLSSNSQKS
How it was run: as §1

FEV = biological target: T7, FEV (Homo sapiens, UniProt Q99581 1-238); details: protein: recombinant; tags: N-terminal GST; dsDNA, one strand shown
T7 sequence: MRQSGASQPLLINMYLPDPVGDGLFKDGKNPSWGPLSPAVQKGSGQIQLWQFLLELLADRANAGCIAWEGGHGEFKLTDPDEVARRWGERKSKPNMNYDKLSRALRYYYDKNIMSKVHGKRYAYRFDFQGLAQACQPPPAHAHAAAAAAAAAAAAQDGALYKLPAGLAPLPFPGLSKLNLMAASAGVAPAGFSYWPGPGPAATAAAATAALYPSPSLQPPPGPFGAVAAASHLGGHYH
How it was run: as §1

ETV5 = ETV5 (Homo sapiens, UniProt P41161 1-510); details: protein: recombinant; tags: N-terminal GST; dsDNA, one strand shown
How it was run: as §1

HSF1 = HSF1 (Homo sapiens, UniProt Q00613 1-529); details: protein: recombinant; tags: N-terminal GST; chain copies: 3; dsDNA, one strand shown
How it was run: as §1

SPIC = biological target: T8, SPIC (Homo sapiens, UniProt Q8N5J4 1-248); details: protein: recombinant; tags: N-terminal GST; dsDNA, one strand shown
T8 sequence: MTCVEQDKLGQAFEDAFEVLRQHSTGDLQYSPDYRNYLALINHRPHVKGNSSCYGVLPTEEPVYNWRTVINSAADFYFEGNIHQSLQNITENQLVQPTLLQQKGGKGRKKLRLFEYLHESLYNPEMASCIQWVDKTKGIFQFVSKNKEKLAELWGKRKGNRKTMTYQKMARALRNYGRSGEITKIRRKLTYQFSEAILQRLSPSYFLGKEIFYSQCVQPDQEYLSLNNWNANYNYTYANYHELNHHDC
How it was run: as §1

ELF4 = ELF4 (Homo sapiens, UniProt Q99607 1-663); details: protein: recombinant; tags: N-terminal GST; dsDNA, one strand shown
How it was run: as §1

ELK4 = biological target: T9, ELK4 (Homo sapiens, UniProt P28324-2 1-405); details: protein: recombinant; tags: N-terminal GST; dsDNA, one strand shown
T9 sequence: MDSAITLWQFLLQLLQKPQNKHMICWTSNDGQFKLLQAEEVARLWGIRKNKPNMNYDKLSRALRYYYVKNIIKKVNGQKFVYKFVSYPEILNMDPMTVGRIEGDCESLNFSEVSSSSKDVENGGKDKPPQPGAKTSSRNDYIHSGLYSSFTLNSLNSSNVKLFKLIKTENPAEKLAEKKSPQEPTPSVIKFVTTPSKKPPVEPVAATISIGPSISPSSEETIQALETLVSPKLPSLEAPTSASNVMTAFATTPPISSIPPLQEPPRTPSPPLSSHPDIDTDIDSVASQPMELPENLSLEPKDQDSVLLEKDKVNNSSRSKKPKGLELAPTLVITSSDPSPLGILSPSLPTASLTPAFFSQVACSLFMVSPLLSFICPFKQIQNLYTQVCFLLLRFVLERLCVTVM
How it was run: as §1

ETV2 = biological target: T10, ETV2 (Homo sapiens, UniProt O00321 1-342); details: protein: recombinant; tags: N-terminal GST; dsDNA, one strand shown
T10 sequence: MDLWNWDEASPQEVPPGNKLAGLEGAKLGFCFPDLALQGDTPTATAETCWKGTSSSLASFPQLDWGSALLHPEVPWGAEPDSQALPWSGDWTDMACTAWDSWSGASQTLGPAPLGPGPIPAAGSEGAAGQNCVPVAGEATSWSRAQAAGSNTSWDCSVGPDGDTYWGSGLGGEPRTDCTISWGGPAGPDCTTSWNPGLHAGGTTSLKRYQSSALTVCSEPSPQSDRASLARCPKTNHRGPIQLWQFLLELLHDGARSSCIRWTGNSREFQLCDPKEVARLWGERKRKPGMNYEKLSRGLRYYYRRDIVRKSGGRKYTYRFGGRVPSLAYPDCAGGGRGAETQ
How it was run: as §1

ELF3 = biological target: T11, ELF3 (Homo sapiens, UniProt P78545 1-371); details: protein: recombinant; tags: N-terminal GST; dsDNA, one strand shown
T11 sequence: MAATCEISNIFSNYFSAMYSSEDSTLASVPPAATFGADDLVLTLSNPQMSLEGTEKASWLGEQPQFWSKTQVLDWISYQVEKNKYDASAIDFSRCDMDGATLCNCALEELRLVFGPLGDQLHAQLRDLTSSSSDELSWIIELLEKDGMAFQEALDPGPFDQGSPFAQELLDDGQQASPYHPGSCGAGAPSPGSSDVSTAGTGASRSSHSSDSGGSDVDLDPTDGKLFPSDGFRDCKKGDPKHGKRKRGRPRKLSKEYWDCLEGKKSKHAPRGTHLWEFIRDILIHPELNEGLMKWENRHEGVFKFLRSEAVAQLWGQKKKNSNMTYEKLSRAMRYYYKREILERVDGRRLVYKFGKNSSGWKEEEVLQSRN
How it was run: as §1

CRX = CRX (Homo sapiens, UniProt O43186 1-299); details: protein: recombinant; tags: N-terminal GST; dsDNA, one strand shown
How it was run: as §1

ETV1 = ETV1 (Homo sapiens, UniProt P50549 1-477); details: protein: recombinant; tags: N-terminal GST; dsDNA, one strand shown
How it was run: as §1

Sequence of ELF4 (Q99607 whole entry): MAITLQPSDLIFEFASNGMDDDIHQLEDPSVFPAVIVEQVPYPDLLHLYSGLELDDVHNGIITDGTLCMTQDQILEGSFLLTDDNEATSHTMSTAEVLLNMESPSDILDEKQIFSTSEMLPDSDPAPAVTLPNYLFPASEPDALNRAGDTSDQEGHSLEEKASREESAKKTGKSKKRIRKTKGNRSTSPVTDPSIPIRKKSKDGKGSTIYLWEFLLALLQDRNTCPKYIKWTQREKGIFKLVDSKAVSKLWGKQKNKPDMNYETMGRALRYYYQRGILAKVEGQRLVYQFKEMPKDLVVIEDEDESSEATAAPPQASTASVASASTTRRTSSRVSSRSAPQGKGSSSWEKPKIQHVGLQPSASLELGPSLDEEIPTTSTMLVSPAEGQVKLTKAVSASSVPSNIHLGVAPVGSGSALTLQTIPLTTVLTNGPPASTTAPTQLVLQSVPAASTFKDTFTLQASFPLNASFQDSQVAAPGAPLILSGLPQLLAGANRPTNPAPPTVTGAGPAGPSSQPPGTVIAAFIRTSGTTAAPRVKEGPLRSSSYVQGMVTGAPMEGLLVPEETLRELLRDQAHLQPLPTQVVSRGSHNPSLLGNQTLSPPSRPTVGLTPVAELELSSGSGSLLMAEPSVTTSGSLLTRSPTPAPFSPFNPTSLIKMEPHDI
Sequence of HSF1 (Q00613 whole entry): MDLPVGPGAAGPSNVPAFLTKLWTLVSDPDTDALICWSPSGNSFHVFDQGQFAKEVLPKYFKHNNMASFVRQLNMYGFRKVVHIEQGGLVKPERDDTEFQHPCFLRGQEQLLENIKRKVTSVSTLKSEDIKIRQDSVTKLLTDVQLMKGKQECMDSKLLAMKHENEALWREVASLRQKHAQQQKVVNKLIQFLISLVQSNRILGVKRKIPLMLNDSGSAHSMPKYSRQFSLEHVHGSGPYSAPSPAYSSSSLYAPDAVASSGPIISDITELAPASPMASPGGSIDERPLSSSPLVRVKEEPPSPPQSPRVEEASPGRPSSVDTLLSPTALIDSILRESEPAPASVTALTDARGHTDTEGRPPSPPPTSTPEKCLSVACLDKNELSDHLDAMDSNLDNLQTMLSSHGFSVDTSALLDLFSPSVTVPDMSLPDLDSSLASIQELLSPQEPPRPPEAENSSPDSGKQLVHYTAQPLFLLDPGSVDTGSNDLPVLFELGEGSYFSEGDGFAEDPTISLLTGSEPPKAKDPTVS
Sequence of SPIB (Q01892 whole entry): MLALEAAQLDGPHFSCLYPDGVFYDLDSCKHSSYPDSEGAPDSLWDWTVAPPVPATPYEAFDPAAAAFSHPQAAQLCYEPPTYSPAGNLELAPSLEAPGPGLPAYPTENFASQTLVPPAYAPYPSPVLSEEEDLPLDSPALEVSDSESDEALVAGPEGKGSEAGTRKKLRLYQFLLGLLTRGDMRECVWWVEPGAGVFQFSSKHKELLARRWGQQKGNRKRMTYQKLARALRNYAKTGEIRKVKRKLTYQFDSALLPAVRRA
Sequence of ELF1 (P32519 whole entry): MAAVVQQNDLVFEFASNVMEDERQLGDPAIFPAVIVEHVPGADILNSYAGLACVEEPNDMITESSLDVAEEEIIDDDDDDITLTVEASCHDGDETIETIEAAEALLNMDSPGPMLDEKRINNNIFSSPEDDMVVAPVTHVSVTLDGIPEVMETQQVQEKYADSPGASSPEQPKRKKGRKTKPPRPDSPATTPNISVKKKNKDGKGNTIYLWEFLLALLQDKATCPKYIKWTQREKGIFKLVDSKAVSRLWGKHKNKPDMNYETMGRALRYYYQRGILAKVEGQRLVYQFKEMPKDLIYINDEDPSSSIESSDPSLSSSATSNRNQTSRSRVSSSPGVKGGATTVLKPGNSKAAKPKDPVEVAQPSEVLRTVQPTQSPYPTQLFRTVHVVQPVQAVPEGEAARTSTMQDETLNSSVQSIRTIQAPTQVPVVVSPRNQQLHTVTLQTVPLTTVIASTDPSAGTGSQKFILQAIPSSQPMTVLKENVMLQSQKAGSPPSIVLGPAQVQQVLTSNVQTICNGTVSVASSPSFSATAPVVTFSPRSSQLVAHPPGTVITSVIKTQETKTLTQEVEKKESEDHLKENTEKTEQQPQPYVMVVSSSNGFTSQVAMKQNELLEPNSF
Sequence of ETV5 (P41161 whole entry): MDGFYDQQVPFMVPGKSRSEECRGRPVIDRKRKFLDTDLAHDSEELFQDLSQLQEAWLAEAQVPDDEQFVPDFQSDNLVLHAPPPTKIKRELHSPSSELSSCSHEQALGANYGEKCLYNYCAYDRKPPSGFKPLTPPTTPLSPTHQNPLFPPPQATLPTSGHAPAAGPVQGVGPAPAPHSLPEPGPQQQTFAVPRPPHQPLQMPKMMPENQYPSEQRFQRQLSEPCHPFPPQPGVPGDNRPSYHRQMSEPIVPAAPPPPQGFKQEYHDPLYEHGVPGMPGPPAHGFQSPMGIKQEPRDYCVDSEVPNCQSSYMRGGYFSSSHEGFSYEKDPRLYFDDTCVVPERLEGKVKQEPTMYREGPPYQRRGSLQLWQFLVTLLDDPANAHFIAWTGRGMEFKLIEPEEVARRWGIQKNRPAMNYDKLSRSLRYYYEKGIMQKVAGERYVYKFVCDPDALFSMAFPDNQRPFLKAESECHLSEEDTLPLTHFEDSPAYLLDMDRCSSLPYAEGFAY
Sequence of CRX (O43186 whole entry): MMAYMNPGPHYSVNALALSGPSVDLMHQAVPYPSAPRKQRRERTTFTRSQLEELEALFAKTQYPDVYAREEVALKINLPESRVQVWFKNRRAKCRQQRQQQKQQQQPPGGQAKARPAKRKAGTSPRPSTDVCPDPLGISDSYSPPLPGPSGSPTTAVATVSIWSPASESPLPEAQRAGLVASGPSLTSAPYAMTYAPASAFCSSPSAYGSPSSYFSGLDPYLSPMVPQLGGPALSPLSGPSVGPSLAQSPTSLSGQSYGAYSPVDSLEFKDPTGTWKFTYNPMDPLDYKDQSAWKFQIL
Sequence of ETV1 (P50549 whole entry): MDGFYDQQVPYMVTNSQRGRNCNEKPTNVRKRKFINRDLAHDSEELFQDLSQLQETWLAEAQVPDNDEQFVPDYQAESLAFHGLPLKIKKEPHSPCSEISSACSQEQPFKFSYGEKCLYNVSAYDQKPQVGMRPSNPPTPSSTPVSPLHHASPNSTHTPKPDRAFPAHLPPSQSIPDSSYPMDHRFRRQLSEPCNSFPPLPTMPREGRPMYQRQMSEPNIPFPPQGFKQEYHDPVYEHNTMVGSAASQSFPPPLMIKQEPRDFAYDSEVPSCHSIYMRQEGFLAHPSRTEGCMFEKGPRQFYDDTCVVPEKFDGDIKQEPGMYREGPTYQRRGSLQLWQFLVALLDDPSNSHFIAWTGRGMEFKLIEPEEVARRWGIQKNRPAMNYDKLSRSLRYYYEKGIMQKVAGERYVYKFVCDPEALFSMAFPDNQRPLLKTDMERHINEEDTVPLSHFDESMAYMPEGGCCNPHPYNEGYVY

TAATGC
binding signal (FLI1): 1.26 fold enrichment (6-mer frequency, TF over GST control) | binding signal (ELK1): 1.22 fold enrichment (6-mer frequency, TF over GST control) | binding signal (GABPA): 1.26 fold enrichment (6-mer frequency, TF over GST control) | binding signal (ERG): 1.18 fold enrichment (6-mer frequency, TF over GST control) | binding signal (ELF1): 1.16 fold enrichment (6-mer frequency, TF over GST control) | binding signal (EHF): 1.22 fold enrichment (6-mer frequency, TF over GST control) | binding signal (SPI1): 1.1 fold enrichment (6-mer frequency, TF over GST control) | binding signal (SPIB): 1.24 fold enrichment (6-mer frequency, TF over GST control) | binding signal (ELK3): 1.29 fold enrichment (6-mer frequency, TF over GST control) | binding signal (FEV): 1.17 fold enrichment (6-mer frequency, TF over GST control) | binding signal (ETV5): 1.16 fold enrichment (6-mer frequency, TF over GST control) | binding signal (HSF1): 1.63 fold enrichment (6-mer frequency, TF over GST control) | binding signal (SPIC): 1.21 fold enrichment (6-mer frequency, TF over GST control) | binding signal (ELF4): 1.28 fold enrichment (6-mer frequency, TF over GST control) | binding signal (ELK4): 1.23 fold enrichment (6-mer frequency, TF over GST control) | binding signal (ETV2): 1.29 fold enrichment (6-mer frequency, TF over GST control) | binding signal (ELF3): 1.23 fold enrichment (6-mer frequency, TF over GST control) | binding signal (CRX): 2.32 fold enrichment (6-mer frequency, TF over GST control) | binding signal (ETV1): 1.28 fold enrichment (6-mer frequency, TF over GST control)
